# Results taken from PubChem BioAssay (NCATS).
# Results filed as inconclusive are left out. A call without a number means that no potency is given here. Active and inactive are the calls of the source. The call rests on the fitted dose curve; in most records, active means well fitted cell-killing curve with a large enough effect; inconclusive means small, poorly fitted or top-dose-only effect, or effect the other way; inactive means flat fitted curve, though single readings scatter.
# Legend:
# Test in all cases: Primary qHTS to identify gynecologic anti-cancer compounds using libraries of approved drugs and bioactive compounds (AID 1345084); further: nearly all actives have a fitted effect of over 55% in size
# Details in all cases: Gynecologic cancer cell panel viability, ATPlite luminescence, 48 h; series mostly up to 57.5 µM
# [1] = tested on: PA-1
# In short: (§1)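 Five-point cytotoxicity, 48 h drug exposure at 37 C, 5% CO2, on cells seeded 16 h beforehand. ATP content read by ATPlite luminescence.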
# [2] = tested on: Tov-21-G
# In short: as §1
# [3] = tested on: Tov112D
# In short: as §1
# Potency means the concentration at half of the fitted maximal effect.
SMILES,Potency [1],Potency [2],Potency [3]
CC(C)=CCC(O)/C(C)=C/CO[C@@H]1O[C@H](CO)[C@@H](O)[C@H](O)[C@H]1O (some centres undefined),inactive,inactive,inactive
OC[C@H]1O[C@@H](Oc2ccccc2)[C@H](O)[C@@H](O)[C@@H]1O,inactive,inactive,inactive
NC(=O)[C@H](O[C@@H]1O[C@H](CO)[C@@H](O)[C@H](O)[C@H]1O)c1ccccc1,inactive,inactive,inactive
O=C1OCC(c2ccccc2)=C1Cc1ccccc1,inactive,inactive,inactive
CC(C)c1cc(C(=O)N2CC[C@@H](NC(=O)C3CC3)C2)n[nH]1,inactive,inactive,inactive
Clc1cc2c(NC3CCCC3)nnc(-c3ccncc3)c2cc1Cl,inactive,inactive,inactive
CC(=O)OC1C[C@@]2(C)[C@@H](CC[C@@H](C)[C@]23Cc2c(O)cc4c(c2O3)CNC4=O)C(C)(C)[C@@H]1O (some centres undefined),inactive,inactive,inactive
COc1ccc(CCC(=O)c2c(O)cc(O)cc2O[C@@H]2O[C@H](CO)[C@@H](O)[C@H](O)[C@H]2O)cc1,inactive,inactive,inactive
Cc1cc(C)c(CNC(=O)c2cc(-c3ccc(CN4CCOCC4)cc3)cc3c2cnn3C2CCCC2)c(=O)[nH]1,inactive,inactive,inactive
CC(C)(C(=O)NCC(F)(F)C(F)(F)F)C(=O)NC1C(=O)Nc2ccccc2-c2ccccc21 (centres undefined),inactive,inactive,inactive
NC(=O)c1cnc(NCCc2ccc(O)c(Cl)c2)nc1NCc1ccccc1,10 µM (active),7.94 µM (active),12.6 µM (active)
C=C1C(=O)OC2C1C(O)CC1(C)C(O)CCC(C=O)C21 (centres undefined),inactive,inactive,inactive
CCC(COC)n1nnc2c(Nc3ccc(OC)cc3C)nc(C)cc21 (centres undefined),inactive,inactive,inactive
